In all, about 69,000 compounds went through this assay and about 950 (1.4%) showed an effect of 50% or more. The full list was thinned out, with strong results kept by preference.
The compounds below were run on Mycobacterium tuberculosis (assay: Cornell M. t heat shock assay; also: in the data most compounds retested in dose-response had high values).
Type: functional, organism-based
Parameters: dose or concentration left out as unconfirmed
`O=C(c1cccnc1Oc1ccc(Cl)cc1)N1CC[C@@H](O)C1` was tested, and the “Percent Effect” value was 54.07%.
`O=C1CCNC(=O)N1CC(=O)N1CCC1c1ccc(F)cc1` (centres undefined) was tested, and the “Percent Effect” value was 51.34%.
In the case of `O=C(O)C(F)(F)F.O=C(O)C(F)(F)F.O=C(O)CN1CCC(F)(F)C2(CCN(c3ccccn3)C2)C1` (centres undefined), the “Percent Effect” value is reported as -7.749%.
In the case of `Cl.Cn1ccnc1N1CCN(C(=O)Cc2ccccc2)CC1`, the “Percent Effect” value is reported as -7.185%.
For `COc1ccc(Cl)cc1CS(=O)(=O)Cc1nc(C2CC2)no1`, the “Percent Effect” value was 45.18%.
In the case of `CN(C)c1nccc(N2CCO[C@H]3CN(Cc4nccn4C)C[C@H]32)n1.O=C(O)C(F)(F)F`, the “Percent Effect” value is reported as -13.16%.
For `Cc1ccc(CNC2CCc3[nH]c(=O)ccc3C2)cc1C.O=C(O)C(F)(F)F` (centres undefined), the “Percent Effect” value was -33.52%.
In the case of `CCOc1ncccc1NC(=O)c1cc(C)sc1C`, the “Percent Effect” value is reported as 19.66%.
`Cl.Cn1ccnc1C1(O)CCN(C(=O)CCc2ccccc2)CC1` was tested, and the “Percent Effect” value was 1.719%.
With `Cc1noc(-c2ccc(N3CCN(Cc4ncccc4C)CC3)nc2)n1` the “Percent Effect” value was -11.68%.
With `CCOC(=O)c1n[nH]cc1-c1cncn1CCCn1nc(C)cc1C.Cl` the “Percent Effect” value was 8.544%.
With `COCC(=O)NC[C@H]1CC[C@H](c2nnc(-c3ccncc3)o2)CC1` the “Percent Effect” value was -43.76%.
For `CN(C)c1ncc2c(c1C(=O)O)CCN(Cc1ccco1)C2.O=C(O)C(F)(F)F.O=C(O)C(F)(F)F`, the “Percent Effect” value was 10.22%.
With `CC(c1ccc(F)cc1)N1CCN(Cc2nccn2C)CC1` (centres undefined) the “Percent Effect” value was -10.33%.
In the case of `CC(C)Nc1nc(N2CCCC2)nc2c1CN(c1ncc(F)cn1)CC2`, the “Percent Effect” value is reported as 18.45%.
`O=C(O)C(F)(F)F.O=C(O)C(F)(F)F.O=C1C[C@H]2[C@@H](CCN2C(=O)Cc2ccsc2)N1Cc1cccnc1` was tested, and the “Percent Effect” value was -3.092%.
For `O=C(O)C(F)(F)F.O=C(c1ccco1)N1CCO[C@@H]2CN(CC3CC3)CC[C@@H]2C1`, the “Percent Effect” value was -6.108%.
With `Cc1nnc(N2CCCC3(CN(Cc4nccs4)CCO3)C2)o1.O=C(O)C(F)(F)F.O=C(O)C(F)(F)F` (centres undefined) the “Percent Effect” value was -34.51%.
For `CCCn1cc(-c2cc(-c3c[nH]cn3)c(C#N)c(N)n2)c(C)n1`, the “Percent Effect” value was 15.71%.
For `Cc1csc(NC(=O)Cn2nc(C)ccc2=O)n1`, the “Percent Effect” value was -1.06%.
In the case of `COC[C@@H]1CCC[C@@]12CN(Cc1ccc(C)s1)CCO2.O=C(O)C(F)(F)F`, the “Percent Effect” value is reported as -18.91%.
In the case of `Br.Cc1cc(C)nc(NCCC(=O)NCCn2ccnc2C)n1`, the “Percent Effect” value is reported as -9.93%.
`CC(C)N1CCCC(CN(C)c2ccc(Cn3ccnc3)cn2)C1` (centres undefined) was tested, and the “Percent Effect” value was -4.084%.
In the case of `O=C(CCNc1ncc2c(n1)CCN2c1ccccc1)N1CCCC1`, the “Percent Effect” value is reported as 58.85%.
In the case of `CCc1nnc2n1CCN(Cc1csc(-c3ccc(C)o3)n1)C2`, the “Percent Effect” value is reported as 49.84%.
With `Cn1ccnc1CN1CCCCC1c1nc(-c2ccccc2)no1` (centres undefined) the “Percent Effect” value was 51.73%.
In the case of `CC(c1ccccc1Cl)N(C)Cc1nc2c(cnn2C)c(=O)[nH]1` (centres undefined), the “Percent Effect” value is reported as -6.582%.
With `CSCCC1c2nc[nH]c2CCN1Cc1cc(Cl)ccc1O` (centres undefined) the “Percent Effect” value was 106.2%.
For `CS(=O)(=O)NC[C@]12COC[C@H]1CN(CC1CCCC1)C2.O=C(O)C(F)(F)F`, the “Percent Effect” value was -15.72%.
In the case of `COc1ccc(OCCNCc2c(C)nn(C)c2N(C)C)cc1.Cl`, the “Percent Effect” value is reported as 36.3%.
In the case of `COc1c(CNC2CCCOc3ccc(F)cc32)c(C(C)C)nn1C.Cl` (centres undefined), the “Percent Effect” value is reported as -10.1%.
For `Cc1cc(C(F)(F)F)nc(CCNC(C)Cn2ccnc2)n1` (centres undefined), the “Percent Effect” value was 103.9%.
For `CCn1nc(CC(C)C)cc1C(=O)NCCn1cccc1`, the “Percent Effect” value was 49.17%.
With `Cc1cccc(CN2CCC3(CCN(c4ncccn4)CC3)C2=O)c1.O=C(O)C(F)(F)F` the “Percent Effect” value was 21.29%.
For `CCS(=O)(=O)CCNc1nc(C2CCCC2)nc2c1cnn2C`, the “Percent Effect” value was -23.34%.
For `Cc1cc(C)cc(N2CCN(C(=O)CCN3C[C@@H]4CC[C@H]3C4)CC2=O)c1`, the “Percent Effect” value was -4.633%.
For `CCOCC1CN(Cc2ccc(F)cc2)Cc2nn(C)cc21.O=C(O)C(F)(F)F` (centres undefined), the “Percent Effect” value was -29.18%.
With `O=C(CC1CC1)N1C[C@@H]2CCN(c3cccnc3)C[C@@H]2C1.O=C(O)C(F)(F)F` the “Percent Effect” value was -11.14%.
With `CC(C1CCN(Cc2ccc(OC(F)F)cc2)CC1)N1CCOCC1` (centres undefined) the “Percent Effect” value was 96.37%.
`CC(C)N1CCOCC2(CCCN(C(=O)CCc3cccnc3)C2)C1.O=C(O)C(F)(F)F` (centres undefined) was tested, and the “Percent Effect” value was -33.91%.
`Cc1nc(C2CCN(C)CC2)cc(N2CCOc3ccc(Cl)cc3C2)n1` was tested, and the “Percent Effect” value was -13.3%.
`O=C(Cc1ccsc1)N1C[C@@H]2CN(Cc3ccoc3)CCO[C@@H]2C1.O=C(O)C(F)(F)F` was tested, and the “Percent Effect” value was -1.836%.
`CN(C)CC(=O)N1CCC2(CCc3cc(-c4cccnc4)ccc32)CC1.O=C(O)C(F)(F)F.O=C(O)C(F)(F)F` was tested, and the “Percent Effect” value was 53.15%.
In the case of `O=C(NC[C@H]1CC[C@H](c2ccnc3ncnn32)CC1)C1CC1`, the “Percent Effect” value is reported as 14.38%.

From ChEMBL document CHEMBL3988442, “University of Dundee, Small-Polar-MMV Screening Library” (2021)
